The nature of assay [1]: Quantitative High-Throughput drug screen in 47 multiple myeloma cell lines against the NCATS MIPE library collection: KMS26_JCRB cell viability assay (AID 1918975). Also: nearly all actives have a fitted effect of over 45% in size. In short, it runs like this: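 Myeloma cells (500 per well) were exposed to MIPE 4.0 compounds by pin transfer and incubated 48 hours at 37C, 5% CO2. Viability was read as ATP by CellTiter-Glo luminescence, normalised to DMSO (100%) and media-only (0%) wells.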

Assay [2] in a line: Quantitative High-Throughput drug screen in 47 multiple myeloma cell lines against the NCATS MIPE library collection: MMM1_PLB cell viability assay (AID 1918976). Also: nearly all actives have a fitted effect of over 35% in size. The procedure, abridged: (§1)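 Readout: median RLU from CellTiter-Glo after 5 min at room temperature. Preceding step was 48 h drug treatment of 500 cells/well at 37 °C, 5% CO2, with DMSO-only and media-only control wells.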

Assay [3] can be described thus: Quantitative High-Throughput drug screen in 47 multiple myeloma cell lines against the NCATS MIPE library collection: MOLP8_DSMZ cell viability assay (AID 1918977). Also: nearly all actives have a fitted effect of over 45% in size. In short, it runs like this: as §1
A short description of assay [4]: Quantitative High-Throughput drug screen in 47 multiple myeloma cell lines against the NCATS MIPE library collection: NCIH929_DSMZ cell viability assay (AID 1918978). Also: nearly all actives have a fitted effect of over 35% in size. In short, it runs like this: as §1
A short description of assay [5]: Quantitative High-Throughput drug screen in 47 multiple myeloma cell lines against the NCATS MIPE library collection: MM1S_ATCC cell viability assay (AID 1918980). Also: nearly all actives have a fitted effect of over 45% in size. The procedure, abridged: as §1
The nature of assay [6]: Quantitative High-Throughput drug screen in 47 multiple myeloma cell lines against the NCATS MIPE library collection: MM1R_ATCC cell viability assay (AID 1918981). Also: nearly all actives have a fitted effect of over 35% in size. In short, it runs like this: as §1
Assay [7] can be described thus: Quantitative High-Throughput drug screen in 47 multiple myeloma cell lines against the NCATS MIPE library collection: KMS28PE_JCRB cell viability assay (AID 1918983). Also: nearly all actives have a fitted effect of over 35% in size. The procedure, abridged:
as §1

A short description of assay [8]: Quantitative High-Throughput drug screen in 47 multiple myeloma cell lines against the NCATS MIPE library collection: L363_DSMZ cell viability assay (AID 1918984). Also: nearly all actives have a fitted effect of over 40% in size. The procedure, abridged: as §1
Assay [9] is described as follows: Quantitative High-Throughput drug screen in 47 multiple myeloma cell lines against the NCATS MIPE library collection: OCIMY1_PLB cell viability assay (AID 1918979). Also: nearly all actives have a fitted effect of over 35% in size. As to viability: series mostly up to about 46 µM. In short, it runs like this: as §1
The nature of assay [10]: Quantitative High-Throughput drug screen in 47 multiple myeloma cell lines against the NCATS MIPE library collection: LP1_DSMZ cell viability assay (AID 1918982). Also: nearly all actives have a fitted effect of over 35% in size. The procedure, abridged:
as §1

Inconclusive results are not listed. Active and inactive are the calls of the source. Calls follow the shape of the dose curve; as a rule, active = well fitted curve in the direction sought with a large enough effect; inconclusive = small, poorly fitted or top-dose-only effect, or another doubt; inactive = no such curve, though single readings can be large; an effect the other way counts as inactive or inconclusive.
Potency is read from the fitted curve at half-maximal effect.

Consider `NC1(Cc2ccc(Cl)cc2)CCN(c2ncnc3[nH]ccc23)CC1`, for which the Potency is 6.62 µM (active) in [1]; 0.526 µM (active) in [2]; 8.33 µM (active) in assay [3]; 0.935 µM (active) in assay [4]; 1.87 µM (active) in [5]; 5.9 µM (active) in [6]. Also, the Potency was 5.26 µM (active) in assay [7] and 1.87 µM (active) in [8].

For `CCOc1ccccc1OCCNC(C)Cc1ccc(OC)c(S(N)(=O)=O)c1` (centres undefined), the Potency result in assay [1], in assay [3], in [4], in assay [9], in [5] and in assay [6] was “inactive” each time. Moreover, the Potency entry in assay [7] and in assay [8] was “inactive” in each case.

On to `CN1CCN(c2ccc3nc(-c4c(N)c5c(F)cccc5[nH]c4=O)[nH]c3c2)CC1`, for which the Potency in assay [1] is 29.6 µM (active); in assay [3], 5.9 µM (active); in [4], 2.35 µM (active); in assay [9], 18.7 µM (active); in [5], 16.6 µM (active); in assay [7], 26.4 µM (active). For the same compound, the Potency in [8] was 2.96 µM (active).

In the case of `COc1cc2c(cc1-c1c(C)noc1C)ncc1[nH]c(=O)n([C@H](C)c3ccccn3)c12`, the Potency in assay [1] was 0.0264 µM (active); in assay [3], 0.296 µM (active); in assay [4] it was 3.32 µM (active); in assay [5] it was 2.64 µM (active); in [6], 3.32 µM (active); in assay [10], 0.372 µM (active). For the same compound, the Potency in assay [7] was 0.662 µM (active).

In the case of `Cc1cc(Nc2cc(NC(=O)c3c(Cl)cccc3Cl)ccn2)nc(N)n1`, the Potency in assay [1] is 16.6 µM (active); in assay [3], 23.5 µM (active); in [4], 9.35 µM (active); in [5], 0.209 µM (active); in [6], 0.469 µM (active); in [10], 0.418 µM (active). Also, the Potency was 26.4 µM (active) in assay [7] and 1.66 µM (active) in assay [8].

For the compound `CN(c1ncccc1CNc1nc(Nc2ccc3c(c2)CC(=O)N3)ncc1C(F)(F)F)S(C)(=O)=O`, the Potency in [1] was 7.43 µM (active); in [3], 4.18 µM (active); in assay [4], 2.96 µM (active); in assay [9], 13.2 µM (active); in assay [5], 6.62 µM (active); in assay [6], 6.62 µM (active). For the same compound, the figures for the Potency in assay [10], in assay [7] and in assay [8] were 8.33 µM (active), 9.35 µM (active) and 2.64 µM (active), respectively.

For the compound `Nc1ncnc2c1c(-c1cccc(OCc3ccccc3)c1)cn2C1CC(CN2CCCC2)C1` (centres undefined), the Potency in assay [1] was 4.69 µM (active); in [3], 16.6 µM (active); in assay [4], 0.0833 µM (active); in assay [5] it was 1.87 µM (active); in assay [6], 1.66 µM (active); in [10] it was 5.9 µM (active). Further, the Potency was 1.05 µM (active) in assay [7] and 0.332 µM (active) in [8].

Consider `Clc1ccc2ncc(-c3cccc(NC4CNC4)n3)n2c1`, for which the Potency in assay [1] was 23.5 µM (active); in assay [3], 14.8 µM (active); in assay [4] it was 20.9 µM (active); in assay [9], 20.9 µM (active); in assay [5] it was 5.26 µM (active); in assay [6], 16.6 µM (active).

With `COc1c(OCCCN2CCOCC2)ccc2c3n(c(=NC(=O)c4cnc(N)nc4)nc12)CCN3`, the Potency was 0.407 µM (active) in assay [1]; 0.0288 µM (active) in [3]; 0.0129 µM (active) in assay [4]; 0.0204 µM (active) in assay [9]; 0.0911 µM (active) in assay [5]; 0.0812 µM (active) in assay [6]. Also, the Potency in assay [7] is 0.0645 µM (active).

Consider `CC(C)c1ccccc1Cc1cc(C(=O)Nc2ccc(S(=O)(=O)c3ccccc3C(C)(C)C)cc2)c(O)c(O)c1O`, for which the Potency is 9.35 µM (active) in [1]; 13.2 µM (active) in assay [3]; 7.43 µM (active) in [4]; 23.5 µM (active) in assay [9]; 11.8 µM (active) in assay [5]; 10.5 µM (active) in assay [6]. In addition, the Potency in [7] is 16.6 µM (active). For the same compound, the Potency entry in assay [8] is “inactive”.

Consider `O=C(O)[C@H](Cc1c[nH]c2ccccc12)N1C(=O)c2ccccc2C1=O`, for which the Potency entry in assay [1], in [3], in assay [9], in assay [10] and in assay [7] was “inactive” in each case. Moreover, the Potency is 54 µM (active) in [4] and 42.9 µM (active) in [5].

Turning to `CC(=O)c1c(C)c2cnc(Nc3ccc(N4CCNCC4)cn3)nc2n(C2CCCC2)c1=O`, the Potency in assay [1] is 18.7 µM (active); in assay [3] it was 18.7 µM (active); in assay [4], 20.9 µM (active); in assay [5], 20.9 µM (active); in [6], 14.8 µM (active); in assay [10], 5.9 µM (active). In addition, the Potency was 18.7 µM (active) in [7] and 23.5 µM (active) in assay [8].

Turning to `COc1cc(C)c(Sc2cnc(NC(=O)c3ccc(CNC(C)C(C)C)cc3)s2)cc1C(=O)N1CCN(C(C)=O)CC1` (centres undefined), the Potency in assay [1] is 14.8 µM (active); in [2], 4.69 µM (active); in assay [4], 2.96 µM (active); in assay [5], 16.6 µM (active); in [6], 14.8 µM (active); in assay [7] it was 14.8 µM (active). For the same compound, in [8], the Potency is 9.35 µM (active).

Regarding `C[C@@H]1COC(Nc2ccc3ncnc(Nc4ccc(OCc5nccs5)c(Cl)c4)c3c2)=N1`, the Potency is 20.9 µM (active) in [1]; 23.5 µM (active) in assay [2]; 3.32 µM (active) in assay [4]; 4.18 µM (active) in assay [5]; 26.4 µM (active) in assay [10]; 9.35 µM (active) in assay [8].

As for `Cc1cnc(Nc2ccc(F)cc2Cl)nc1-c1c[nH]c(C(=O)N[C@H](CO)c2cccc(Cl)c2)c1`, the Potency in assay [1] was 20.9 µM (active); in assay [3], 23.5 µM (active); in [4], 16.6 µM (active); in assay [9] it was 26.4 µM (active); in assay [5] it was 16.6 µM (active); in assay [10] it was 18.7 µM (active). Besides, the Potency in [8] was 1.32 µM (active).

Consider `C=C1C(=CC=C2CCCC3(C)[C@@H]([C@H](C)C=CC=CC(O)(CC)CC)CC[C@@H]23)C[C@@H](O)C[C@@H]1O` (some centres undefined), for which the Potency was 23.5 µM (active) in assay [1]; 20.9 µM (active) in [2]; 10.5 µM (active) in assay [5]; 14.8 µM (active) in assay [6]; 26.4 µM (active) in assay [7]; 23.5 µM (active) in [8].

On to `O=C(O)CCCc1c[nH]c2ccccc12`, for which the Potency entry in [1], in assay [3], in [4], in [9], in [6] and in assay [10] was “inactive” throughout. For the same compound, the Potency result in [7] and in assay [8] was “inactive” throughout.

`c1cc(-c2cnn3cc(-c4ccc(OCCN5CCCCC5)cc4)cnc23)ccn1`: the Potency in [1] was 16.6 µM (active); in [3], 10.5 µM (active); in assay [4], 2.35 µM (active); in assay [9] it was 26.4 µM (active); in [5], 16.6 µM (active); in assay [6], 18.7 µM (active). For the same compound, the Potency was 13.2 µM (active) in assay [10] and 11.8 µM (active) in assay [7]. In addition, the Potency result in assay [8] was “inactive”.

These data come from PubChem BioAssay (NCATS).
